The whole screen tested about 200,000 compounds, of which about 10 (0.005%) were called active. About 8% were inconclusive and are not listed. Calls come from the whole dose curve; as a rule, active = well fitted inhibition curve with a large enough effect; inconclusive = small, poorly fitted or top-dose-only effect, or effect the other way, or another doubt; inactive = no such curve, though single readings can be large or run the other way. The list is a sample of the results.
Biological target: Lysosomal alpha-glucosidase (Homo sapiens) (UniProt P10253)
Test: qHTS Assay for Inhibitors of Human alpha-Glucosidase as a Potential Chaperone Treatment of Pompe Disease;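 note: plate controls were uninhibited enzyme wells for no effect and no-enzyme background for full effect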
Conditions: purified human GAA, 4-MU-alpha-glucoside fluorescence; series mostly up to 76.9 µM
From the text: NIH Chemical Genomics Center [NCGC] NIH Molecular Libraries Probe Production centers Network [MLPCN] MLPCN Grant: 1R03MH084841-01 Assay Submitter (PI): Wei Zheng NCGC Assay Overview: Alpha-glucosidase is responsible for hydrolysis of terminal, non-reducing 1,4-linked alpha-D-glucose residues with release of alpha-D-glucose. It is a lysosomal hydrolase that is required for the degradation of a small percentage (1-3%) of cellular glycogen in human. Deficiency of this enzyme results in glycogen-storage disease type II (GSDII), also referred to as Pompe disease, an autosomal recessive disorder. Structurally normal glycogen is accumulated in lysosomes and cytoplasm in affected patients, primarily in muscle tissues. Excessive glycogen storage within lysosomes may interrupt normal functioning of other organelles and leads to cellular injury. In turn, this leads to enlargement and dysfunction of the entire organ involved (eg, cardiomyopathy and muscle weakness). It has reported that the improper folding and trafficking of alpha-glucosidase resulting from the genetic mutations may account for a significant number of Pompe patients. […] We optimized this alpha-glucosidase assay in 1536-well plate format for identifying the novel small molecule inhibitors with the structures other than the sugar analogs in order to develop the new pharmacological chaperones.
NCGC Assay Protocol Summary: This is a fluorogenic enzyme assay with 4-methylumbelliferyl-alpha-D-[…] as the substrate and human alpha-glucosidase as the enzyme preparation. Upon the hydrolysis of this fluorogenic substrate, the resulting product, 1. 4-methyllumbelliferone, can be excited at 365 nm and emits at 440 nm which can be detected by a standard fluorescence plate reader. Data were normalized to the controls for basal activity (without enzyme) and 100% activity (with enzyme). In the AC50 values were determined from concentration-response data modeled with the standard Hill equation. Assay buffer: 50 mM citric acid (titrated with potassium phosphate to pH 5.0), 0.005% Tween-20, pH 5.0. (pH 5.0 is an optimal condition for this enzyme assay) 1536-well assay protocol for the human alpha-glucosidase: (1) Add 2 ul/well of enzyme (4 nM final) (2) Add 23 nL compounds in DMSO solution. The final titration was 0.7 nM to 77 uM. (3) Add 1 ul of substrate (400 uM final) (4) Incubate at room temperature for 20 min. (5) Add 2 ul stop solution (1M NaOH and 1M Glycine mixture, pH 10) (6) Detect the assay plate in a ViewLux plate reader (PerkinElmer) with Ex=365 nm and Em=440nm. Keywords: Alpha-glucosidase, Pompe Disease, pharmacological chaperone, chaperone therapy, high throughput screening, alpha-glucosidase inhibitor, MLSMR, MLSCN, NIH Roadmap, qHTS and NCGC

SMILES | activity change, negative = inhibition
CN1CCc2nc(SC(C(=O)O)c3ccccc3)c(C#N)c(-c3cccs3)c2C1 (stereo not drawn) | inactive
COc1ccccc1NC(=S)N1CCN(C(c2ccccc2)c2ccccc2)CC1 | inactive
S=C(NNC(=S)NC1CC2CCC1C2)NC1CC2C=CC1C2 (stereo not drawn) | inactive
COc1ccccc1NC(=S)N1CCC(NC(=O)C23CC4CC(CC(C4)C2)C3)CC1 | inactive
COc1ccc2[nH]c(C(=O)Nc3ccccc3Cl)cc2c1 | inactive
COc1ccc(Br)c2c1C(=O)CC2 | inactive
c1ccc(-n2nnnc2-c2cccnc2)cc1 | inactive
CCCSc1ncccc1C(=O)O | inactive
Cn1c(SCC(=O)c2ccc(F)cc2)nnc1-c1ccccn1 | inactive
COc1ccc(Cl)cc1NC(=O)C(C)N1CCc2ccccc21 (stereo not drawn) | inactive
CSc1ccc(CNCCN2CCOCC2)cc1 | inactive
Cc1ccccc1NC(=O)Nc1ccccc1N1CCCCC1 | inactive
Clc1ccc(CSc2nnc3c(n2)[nH]c2ccccc23)cc1 | inactive
O=C(COc1ccc(S(=O)(=O)N2CCCCC2)cc1)NCc1ccccn1 | inactive
O=C(NNS(=O)(=O)c1ccccc1C(F)(F)F)c1cc2ncc(C(F)(F)F)cc2s1 | inactive
CCOC(=O)C1CCN(C(=O)C2(NC(=O)Nc3cccc(F)c3)CCCCC2)CC1 | inactive
Cc1ccccc1-c1nc(C#N)c(NCc2ccco2)o1 | inactive
Cc1cccc(C(=O)N2CCC(c3nc4ccccc4s3)CC2)c1 | inactive
COc1ccc(CN2CCN(Cc3cn(C)nc3-c3ccccc3)CC2CCO)c(C)c1C (stereo not drawn) | inactive
Cc1noc(C)c1/C=N/Nc1ccc2ccccc2n1 | inactive
COc1cc(CNCCN(C)C)ccc1OCc1c(F)cccc1Cl | inactive
Cc1ccc(C(=O)NC(=S)Nc2ccc(N3CCOCC3)cc2)cc1 | inactive

SMILES | activity change, negative = inhibition
O=C(CN1CCN(C/C=C/c2ccccc2)CC1)Nc1ccc(F)cc1F | inactive
COC(=O)c1cn(C(=O)c2ccc(Cl)cc2)c2ccccc12 | inactive
O=C1/C(=C/c2cccs2)CCC1C1CCCC1 (stereo not drawn) | inactive
O=C(CCl)N(Cc1cccc([N+](=O)[O-])c1)c1cccc(Cl)c1 | inactive
Cc1cc(OC(=O)c2ccccc2)c([N+](=O)[O-])c(=O)[nH]1 | inactive
CC(O)CNCCOc1cccc(Oc2ccccc2)c1 (stereo not drawn) | inactive
O=C(CSc1ncn[nH]1)Nc1nc(-c2cccc([N+](=O)[O-])c2)cs1 | inactive
Nc1ccc(C(=O)OCC(=O)NC2CCS(=O)(=O)C2)cc1[N+](=O)[O-] (stereo not drawn) | inactive
COc1cccc(OCCCN2CCCCCC2)c1 | inactive
Cc1ccc(Cl)cc1NC(=O)COC(=O)CC(C)(C)C | inactive
CCC1(C)Cc2c(sc3nc(SC)[nH]c(=O)c23)CO1 (stereo not drawn) | 0.866% [at 15.4 µM] (inactive)
CC1CCN(S(=O)(=O)c2ccc3ncn(CC(=O)N(C)C4CCCCC4)c(=O)c3c2)CC1 | inactive
Cc1nn(-c2ccccc2)c(=O)c2noc(C)c12 | -3.66% [at 15.4 µM] (inactive)
Cc1ccc(NNC(=O)c2c(F)cccc2Cl)cc1Cl | 1.45% [at 15.4 µM] (inactive)
Cc1c(C(=O)N(Cc2ccccc2)Cc2cccnc2)cnn1-c1ccc(F)cc1 | inactive
CCOC(=O)C(=CNNc1ccsc1C(=O)OC)C(=O)OCC | inactive
Cc1ccc(-c2csc(-c3cc(C)on3)n2)cc1 | inactive
CC(=O)Nc1ccc(S(=O)(=O)Nc2nccc(/C=C/c3ccccc3F)n2)cc1 | inactive
CCN1CCN(C(C(=O)NC2CCCC2)c2cc3c(cc2[N+](=O)[O-])OCO3)CC1 (stereo not drawn) | inactive
Cc1ccc(C2CCN(C(=S)Nc3cccc(Cl)c3)C2)cc1 (stereo not drawn) | inactive
COc1cccc(-c2ccc(SCC(=O)N3CCN(c4ccccc4)CC3)nn2)c1 | inactive
COc1ccccc1-c1c(C#N)c(N)nc2c1CCC2 | 6.93% [at 15.4 µM] (inactive)

SMILES | activity change, negative = inhibition
Cc1noc(C)c1-c1nc(CSc2ccc(Cl)cc2)no1 | inactive
C/C(=N/NC(=O)c1ccn(C)n1)c1ccncc1 | inactive
O=C(COC(=O)c1ccccn1)Nc1cccc2ccccc12 | inactive
CC(C)CCN1CCN(Cc2ccc(C(F)(F)F)cc2)CC1CCO (stereo not drawn) | inactive
O=C(NC(Cc1c[nH]c2ccccc12)C(=O)O)/C(=C/c1ccco1)NC(=O)c1ccccc1 (stereo not drawn) | inactive
COc1ccccc1-n1c(=S)[nH]c2c(sc(=S)n2-c2ccc(C)cc2C)c1=O | inactive
COc1ccc(C)cc1NC(=O)NCc1ccccn1 | inactive
Cn1c(CC2Sc3ccccc3NC2=O)nnc1SCC(=O)c1ccc(Cl)cc1 (stereo not drawn) | inactive
N#Cc1ccc(Oc2ccc(C(F)(F)F)cc2NC(=O)c2ccc(F)cc2)cc1 | inactive
O=C(CSc1ccc([N+](=O)[O-])cn1)Nc1ccc(N2CCOCC2)c(Cl)c1 | inactive
C/C(=N/O)c1ccc(N2C(=O)C3C4C=CC(C3C2=O)C2C3C(=O)N(c5ccc(/C(C)=N/O)cc5)C(=O)C3C42)cc1 (stereo not drawn) | inactive
CC(=O)c1ccc(N=C2SCCCN2C(=O)C2CCCCC2)cc1 | inactive
O=C(NNC(=S)NC(=O)c1cn(-c2ccccc2)nc1-c1ccccc1)c1ccncc1 | inactive
COc1ccc(C)cc1NC(=S)Nc1ccccc1SC | inactive
Cc1ccc(S(=O)(=O)NC(=O)N2CCCN(Cc3ccc(F)cc3)CC2)cc1 | inactive
Cc1ccc(/C=N/NC(=O)CN2CCN(Cc3ccccc3)CC2)s1 | -2.78% [at 15.4 µM] (inactive)
CCS(=O)(=O)c1ccc(O)c(NC(=O)COc2ccc(Cl)cc2)c1 | inactive
CCc1nc2ccccc2c(C(=O)NCc2ccc(OC)cc2)c1C | inactive
CCc1ccc(CN(C)C(=O)CCc2nnc(-c3ccc(-c4ccccc4)cc3)o2)nc1 | inactive
CN(C)c1ccc(C=NCCc2ccc(S(N)(=O)=O)cc2)cc1 | inactive
COc1ccc(CN2CCC(c3nc4ccc(Cl)cc4[nH]3)CC2)cc1 | inactive
Cc1ccccc1CSc1nnc(-c2ccccc2)c(=O)[nH]1 | inactive

SMILES | activity change, negative = inhibition
CCC(=O)OCCNc1nc(-c2ccccc2)nc2ccccc12 | inactive
NNC(=O)c1cnn(-c2ccccc2)c1C(F)(F)F | inactive
Cc1ccc(CN(Cc2cccnc2)C(=S)Nc2cccc(Cl)c2C)cc1 | inactive
CCOc1cc2c(Cl)ncnc2c(OCC)c1OCC | inactive
CC12C(=O)N(c3ccccc3)C(=O)C1C(c1ccccc1)N1CCCN12 (stereo not drawn) | -7.1% [at 15.4 µM] (inactive)
CSc1nc(C)nc(C2CC2)c1C#N | inactive
COc1ccc(C)cc1NC(=O)CSc1nnc(CC(=O)Nc2ccccc2F)n1C | inactive
C=CCc1ccc(OCC(O)CN2CCN(Cc3ccccc3)CC2)c(OC)c1 (stereo not drawn) | inactive
O=C(c1ccc(-c2ccccc2)cc1)C1CCCN(C(=O)c2cncs2)C1 (stereo not drawn) | inactive
Cc1c(CCC(=O)O)c(=O)oc2cc3occ(-c4ccccc4)c3cc12 | 4.78% [at 15.4 µM] (inactive)
Cc1n[nH]c(=O)n1-c1ccc(C(C)C)cc1 | inactive
O=C(COC(=O)c1ccncc1)c1ccccc1 | inactive
O=C(Nc1ccc(S(=O)(=O)Nc2nccs2)cc1)c1cc(=O)[nH]c2ccccc12 | -5.51% [at 15.4 µM] (inactive)
COC(=O)c1ccc(CN2CCN(CCCc3ccccc3)C(CCO)C2)cc1 (stereo not drawn) | inactive
Cc1cc(CO)nn1-c1ccc([N+](=O)[O-])cc1 | inactive
Cc1ccc2cc(CN(c3ccc(C)c(C)c3)S(C)(=O)=O)c(=O)[nH]c2c1 | inactive
O=C(Cc1ccccc1)N1CCN(S(=O)(=O)c2ccc([N+](=O)[O-])cc2)CC1 | inactive
CC(=O)c1c(-c2ccccc2)c2ccccc2[nH]c1=O | inactive
c1ccc(-c2cc(N3CCCCC3)c3ccccc3n2)cc1 | inactive
FC(F)(F)c1ccnc(Oc2ccc(C3=NCCS3)cc2)c1 | inactive
O=C(O)CC1=C(Nc2ccccc2)C(=O)N(c2ccccc2)C1c1ccc(Cl)cc1 (stereo not drawn) | inactive
CC1CCCN(CC(O)COc2ccc3c(c2)OCO3)C1 (stereo not drawn) | inactive

SMILES | activity change, negative = inhibition
COc1ccc(/C=C/CN2CCN(Cc3ccc(C)cc3)C(CCO)C2)cc1 (stereo not drawn) | inactive
COc1cc(C)c(Cl)cc1S(=O)(=O)n1ccnc1 | inactive
CCOC(=O)C1(CC2CCCCO2)CCN(Cc2nc(-c3cccs3)oc2C)CC1 (stereo not drawn) | inactive
O=C(c1ccc(OC2CCN(Cc3ccccn3)CC2)cc1)N1CCCCCC1 | inactive
c1ccc(Cc2cc[n+](Cc3ccccc3)cc2)cc1 | inactive
Cc1nc(N)[nH]c(=O)c1Oc1cccc(C(F)(F)F)c1 | inactive
CC(C)Oc1ccc(CCc2nnc(SCC(=O)O)n2-c2ccccc2)cc1 | inactive
O=C(NC1C2CC3CC(C2)CC1C3)c1ccc(N2CCNCC2)c([N+](=O)[O-])c1 (stereo not drawn) | -3.61% [at 15.4 µM] (inactive)
CCN(CC)P(=O)(Nc1ccc(SC(F)F)cc1)c1ccc(N(C)C)cc1NC(=O)c1ccco1 (stereo not drawn) | inactive
C=C(C)COc1ccc(-c2nc(N)ncc2-c2ccccc2OC)c(O)c1 | inactive
CCN(CCn1cccn1)Cc1nc(-c2ccc(C(=O)OC)cc2)no1 | inactive
O=C1Oc2ccccc2C(=O)/C1=C/c1ccccc1O | inactive
Cc1ccc(S(=O)(=O)N2CCOCC2)cc1C(=O)OC1CCCCC1=O (stereo not drawn) | inactive
N#CC1=C(N)Oc2c(ccc3cccnc23)C1c1ccncc1 (stereo not drawn) | -8.01% [at 15.4 µM] (inactive)
COC(=O)c1sccc1NN1C(=O)c2ccccc2C1=O | inactive
CCc1ccc(-n2c(SCc3cc(=O)n4cc(Br)ccc4n3)nc3[nH]ncc3c2=O)cc1 | inactive
O=C(c1ccc(F)cc1)n1c(=S)nc2ccccn21 | inactive
COc1ccc(CN2CCCC(C(=O)c3ccc(Cl)cc3)C2)cc1Cn1cncn1 (stereo not drawn) | inactive
CS(=O)(=O)c1ccc2nnn(OCC(=O)Nc3cccc(C#N)c3)c2c1 | inactive
CCOC(=O)c1ccc(NNC(C)=O)c([N+](=O)[O-])c1 | inactive

Source: PubChem BioAssay AID1466 (National Center for Advancing Translational Sciences (NCATS), 2008)
